CHRM1 agonist = human M1 muscarinic receptor agonism. AID 588814. 0.33% of 360,000 active. CHO-K1 hM1, Fluo-8 calcium fluorescence, agonist mode; 0% DMSO, 100% acetylcholine EC100. activation, % at 3 µM;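 active = activation above the run's mean compound activation plus 3 SD, cut at about 16% in these data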;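 note: peak over basal fluorescence ratio within a 140 s kinetic read after compound addition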
Target sequence (P11229 whole entry, looked up): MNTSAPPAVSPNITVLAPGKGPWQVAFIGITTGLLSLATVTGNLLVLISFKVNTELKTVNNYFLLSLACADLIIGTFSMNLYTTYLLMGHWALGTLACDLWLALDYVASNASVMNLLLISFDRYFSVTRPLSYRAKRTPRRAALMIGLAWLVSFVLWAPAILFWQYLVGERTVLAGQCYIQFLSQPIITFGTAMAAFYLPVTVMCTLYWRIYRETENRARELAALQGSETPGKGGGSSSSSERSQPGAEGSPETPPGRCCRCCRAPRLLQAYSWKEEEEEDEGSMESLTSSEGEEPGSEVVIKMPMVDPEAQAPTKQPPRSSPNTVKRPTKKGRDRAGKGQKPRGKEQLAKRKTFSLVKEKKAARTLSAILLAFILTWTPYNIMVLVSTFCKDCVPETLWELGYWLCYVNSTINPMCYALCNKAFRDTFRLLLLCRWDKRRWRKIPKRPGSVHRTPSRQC
CHRM1 PAM = positive allosteric modulators of human M1 muscarinic receptor; P11229; CHO-K1 hM1, Fluo-8 calcium fluorescence, ACh EC20; 0% = ACh EC20, 100% = maximal ACh; activation, % at 3 µM; 0.088% of 360,000 active; AID 588819; in the data active = activation above about 19%, passing the limit was not always enough
CHO-K1 Ca antag = counter-screen for M1 antagonists: effect in parental CHO-K1 cells; 0.6% of 360,000 active; inhibition, % at 3 µM; ATP-induced calcium, Fluo-8 fluorescence;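 active = inhibition above a per-plate cutoff, the plate's mean sample inhibition plus 3 SD, cut at about 24% in these data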;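 note: 0% = DMSO plus EC80 ATP and 100% = DMSO alone without ATP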
M1 antag = antagonists of human M1 muscarinic receptor. P11229. CHO-K1 hM1, Fluo-8 calcium fluorescence, ACh EC80 antagonist. inhibition, % at 3 µM. 1.3% of 360,000 active;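 active = percent inhibition above its own plate's cutoff, namely the mean of that plate's compound wells plus 3 SD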;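 note: peak over basal fluorescence ratio during 140 s after agonist addition; 0% = ACh EC80 plus DMSO and 100% = DMSO alone without agonist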
M1 PAM parental = nonselective activator or artifact in parental CHO-K1 calcium assay. ATP EC20, Fluo-8 calcium fluorescence; 0% at ATP EC20, 100% at ATP max. activation, % at 3 µM. 0.02% of 360,000 active;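 active = activation above the run cutoff, the mean activation of all test compounds plus 3 SD, cut at about 40% in these data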;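 note: peak over basal fluorescence ratio in a 140 s read after ATP addition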
M1 ag parental = nonselective activator or artifact in parental CHO-K1 cells; activation, % at 3 µM; 0.48% of 360,000 active; Fluo-8 calcium fluorescence; scaled to maximal ATP response, vehicle zero; in the data active = activation above about 15%;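 note: untransfected CHO-K1 host cells lacking M1 receptor as counterscreen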
An asterisk follows results filed as active. Shown are actives, neighbours in structure and some others; about 2.4% of the full set was active somewhere.

For CC(C)Cn1c(N)c(C(=O)COC(=O)c2c(O)c(Cl)cc(Cl)c2Cl)c(=O)n(C)c1=O the results were CHRM1 agonist 3.8, CHRM1 PAM 28.0*, CHO-K1 Ca antag -7.2, M1 antag -20.9, M1 PAM parental -1.0 and M1 ag parental -0.1.
COc1ccc(CN2C(=O)/C(=C/c3ccncc3)SC2=S)cc1 was read as CHRM1 agonist 4.2, CHRM1 PAM 23.7*, CHO-K1 Ca antag -1.4, M1 antag -9.5, M1 PAM parental 17.5 and M1 ag parental 3.0.
O=C(O)c1ccc(NS(=O)(=O)Cc2ccc(Cl)c(Cl)c2)cc1 was read as CHRM1 agonist -2.0, CHRM1 PAM 3.4, CHO-K1 Ca antag -5.3, M1 antag -3.5, M1 PAM parental 16.2 and M1 ag parental 2.2.
`Cn1c(Cc2ccccc2)nnc1SCC(=O)c1ccc(Br)s1` gave CHRM1 agonist -6.7, CHRM1 PAM -24.4, CHO-K1 Ca antag -1.1, M1 antag 21.6*, M1 PAM parental 8.4 and M1 ag parental 0.1.
For COC(=O)C1=C(C)NC(C)=C(C(=O)OC)C1c1ccc(-c2cccc([N+](=O)[O-])c2)o1 the results were CHRM1 agonist -1.2, CHRM1 PAM 12.0, CHO-K1 Ca antag 11.7, M1 antag -19.2, M1 PAM parental 1.4 and M1 ag parental 0.9.
For CC1(C(=O)NS(=O)(=O)c2ccccc2Cl)CCN1C(=O)C1(c2ccc(Cl)cc2)CCC1 (stereo not drawn) the results were CHRM1 agonist -3.8, CHRM1 PAM 3.9, CHO-K1 Ca antag 48.2*, M1 antag -11.7, M1 PAM parental -15.1 and M1 ag parental -1.2.
Cc1cc(C(=O)CSc2nncs2)c(C)n1-c1c(C)n(C)n(-c2ccccc2)c1=O was read as CHRM1 agonist -12.5, CHRM1 PAM -33.3, CHO-K1 Ca antag -6.3, M1 antag 54.5*, M1 PAM parental 8.2 and M1 ag parental 0.2.
For CCN=C1SC(CC(=O)Nc2ccc(N3CCOCC3)cc2)C(=O)N1CC (stereo not drawn) the results were CHRM1 agonist -1.3, CHRM1 PAM -2.2, CHO-K1 Ca antag 2.1, M1 antag 8.4, M1 PAM parental 0.4 and M1 ag parental 3.8.
CCn1c(NCc2cccs2)nc2ccccc21 was read as CHRM1 agonist -3.0, CHRM1 PAM 15.4, CHO-K1 Ca antag -11.7, M1 antag -25.9, M1 PAM parental 1.2 and M1 ag parental -0.2.
CCc1nc2ccc(C(=O)N3CCN(c4ccccc4)CC3)cn2c1N(C)CCCc1ccccc1 was read as CHRM1 agonist -8.3, CHRM1 PAM -12.9, CHO-K1 Ca antag -5.6, M1 antag 16.3, M1 PAM parental 24.2 and M1 ag parental 0.3.
`CCN1CCN(CCNC(=O)c2ccc(/C=C3\Sc4ccccc4N(Cc4ccccc4F)C3=O)cc2)CC1` gave CHRM1 agonist -0.7, CHRM1 PAM -22.6, CHO-K1 Ca antag -1.8, M1 antag 46.9*, M1 PAM parental 0.7 and M1 ag parental 4.3.
Screening CCc1nc2ccc(C(=O)N(C)CCCN(C)C)cn2c1N(C)Cc1cc2ccccc2s1 returned CHRM1 agonist -7.9, CHRM1 PAM -26.4, CHO-K1 Ca antag -0.1, M1 antag 38.4*, M1 PAM parental 2.1 and M1 ag parental 0.9.
CCC(C)NS(=O)(=O)c1ccc(OCC(=O)NCc2ccccn2)cc1 (stereo not drawn) was read as CHRM1 agonist -6.5, CHRM1 PAM 10.8, CHO-K1 Ca antag -8.1, M1 antag -6.3, M1 PAM parental 21.7 and M1 ag parental 0.8.
COc1ccc2[nH]c3c(c2c1)CCN1C(=O)C(CC(=O)NC(C)(C)C)C[C@H](C(=O)N2CCCCC2)[C@@]31C (stereo partly drawn) was read as CHRM1 agonist -5.1, CHRM1 PAM 4.6, CHO-K1 Ca antag -14.5, M1 antag -7.4, M1 PAM parental 16.5 and M1 ag parental -0.5.
Cc1cc2nc(C)n(CCCNC(=O)Nc3ccc(C#N)cc3)c2cc1C was read as CHRM1 agonist -5.7, CHRM1 PAM -22.1, CHO-K1 Ca antag -9.0, M1 antag 57.2*, M1 PAM parental 19.1 and M1 ag parental 1.1.
`CCCN1C2CCCC1CC(NC(=O)c1ccccc1)C2` (stereo not drawn) gave CHRM1 agonist -5.9, CHRM1 PAM -16.1, CHO-K1 Ca antag -1.2, M1 antag 41.9*, M1 PAM parental -3.2 and M1 ag parental 0.0.
For CN(C)C(CNc1ccc(C(F)(F)F)cc1[N+](=O)[O-])c1ccccc1 (stereo not drawn) the results were CHRM1 agonist -12.2, CHRM1 PAM 0.5, CHO-K1 Ca antag -24.5, M1 antag -12.1, M1 PAM parental 28.0 and M1 ag parental -0.1.
Screening CCC(Oc1ccc(C)cc1)C(=O)Nc1ccc(S(=O)(=O)Nc2nccs2)cc1 (stereo not drawn) returned CHRM1 agonist 19.3*, CHRM1 PAM 23.9, CHO-K1 Ca antag -18.4, M1 antag -9.6, M1 PAM parental -1.5 and M1 ag parental 2.8.
Cc1cc(OCC(=O)OCC(=O)NCC2CCCO2)ccc1Cl (stereo not drawn) was read as CHRM1 agonist -1.6, CHRM1 PAM 12.7, CHO-K1 Ca antag -18.6, M1 antag -3.9, M1 PAM parental 19.3 and M1 ag parental 1.7.
O=C(C1CC1)N1CCN(Cc2ccccc2)CC1 was read as CHRM1 agonist -3.0, CHRM1 PAM 9.0, CHO-K1 Ca antag -1.3, M1 antag -11.5, M1 PAM parental 11.4 and M1 ag parental 0.1.
CN(C)c1ccc(CNC(=O)CC[C@H]2O[C@@H](n3cnc4c(NC(=O)c5ccccc5)ncnc43)[C@H](O)[C@@H]2O)cc1 was read as CHRM1 agonist -7.6, CHRM1 PAM 6.6, CHO-K1 Ca antag 7.7, M1 antag -5.1, M1 PAM parental 9.6 and M1 ag parental 0.8.
O=C(COC(=O)c1ccccc1OCc1ccccc1Cl)NCC1CCCO1 (stereo not drawn) was read as CHRM1 agonist -5.9, CHRM1 PAM 3.2, CHO-K1 Ca antag -19.9, M1 antag -9.3, M1 PAM parental -1.3 and M1 ag parental 2.0.
`CCC(C)C(CO)NCCCn1cnc2c(OC)ncnc21` (stereo not drawn) gave CHRM1 agonist -1.2, CHRM1 PAM -14.9, CHO-K1 Ca antag -2.7, M1 antag 20.8*, M1 PAM parental 11.0 and M1 ag parental 0.2.
For CC(C)(CO)CNC(=O)CCc1nnc(C2(c3ccc(Cl)cc3)CCC2)o1 the results were CHRM1 agonist -4.3, CHRM1 PAM 3.1, CHO-K1 Ca antag 3.6, M1 antag 0.7, M1 PAM parental -1.1 and M1 ag parental -0.1.
For CCN(CC)CCCNC(=O)c1cc(-c2ccccc2)c(N2CCCCC2)s1 the results were CHRM1 agonist -8.8, CHRM1 PAM -25.4, CHO-K1 Ca antag -14.4, M1 antag 55.4*, M1 PAM parental 8.8 and M1 ag parental 3.4.
Screening CN(C)CC#CCOC(c1ccccc1)c1ccccc1 returned CHRM1 agonist 7.4, CHRM1 PAM -20.3, CHO-K1 Ca antag -12.3, M1 antag 80.2*, M1 PAM parental -5.6 and M1 ag parental 0.2.

Screening results from PubChem.
